{
  "source": "PubChem BioAssay (Tox21)",
  "note": "Results filed as inconclusive are left out. The source made the active and inactive calls. The call rests on the fitted dose curve. On the % scale 0 is the no-effect control and ±100 the full control effect.",
  "data": [
    {"biological_target": "Peroxisome proliferator-activated receptor delta (Homo sapiens) (UniProt Q03181)", "sequence (Q03181 whole entry, looked up)": "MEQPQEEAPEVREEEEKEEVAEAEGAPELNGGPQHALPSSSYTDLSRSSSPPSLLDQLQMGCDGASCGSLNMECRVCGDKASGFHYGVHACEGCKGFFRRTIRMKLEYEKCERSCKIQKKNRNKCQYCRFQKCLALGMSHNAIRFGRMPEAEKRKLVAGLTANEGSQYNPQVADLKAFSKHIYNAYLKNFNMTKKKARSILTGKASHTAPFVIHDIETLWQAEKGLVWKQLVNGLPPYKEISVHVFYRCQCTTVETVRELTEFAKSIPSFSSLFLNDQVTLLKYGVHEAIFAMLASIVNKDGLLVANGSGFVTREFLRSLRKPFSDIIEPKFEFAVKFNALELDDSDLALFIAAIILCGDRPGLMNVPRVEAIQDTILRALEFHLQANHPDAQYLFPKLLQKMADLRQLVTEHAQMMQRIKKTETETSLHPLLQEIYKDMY", "assay": "qHTS assay to identify small molecule agonists of the peroxisome proliferator-activated receptor delta (PPARd) signaling pathway (AID 743212);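 further: HEK293H cells with PPARd UAS beta-lactamase reporter GeneBLAzer system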", "details": "HEK293H PPARd-UAS-bla, beta-lactamase FRET ratio, 17 h; series mostly up to 62.6 µM; activation: at the top concentration", "procedure,_shortened": "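Quantitative high-throughput agonist screen in a HEK293H beta-lactamase reporter line under UAS control. Compounds in DMSO, at 37 C. Fluorescence read after 2 h with FRET substrate at room temperature.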", "values": [
      {"compound": "CC(=O)Nc1cccc(N)c1", "activation": "2.37% [at 81.1 µM] (inactive)"},
      {"compound": "CC(C)(C)N", "activation": "0.495% (inactive)"},
      {"compound": "Cc1cc(C)n(CO)n1", "activation": "-2.1% (inactive)"},
      {"compound": "O=C(O)CCc1nc2ccccc2[nH]1", "activation": "-2.12% (inactive)"},
      {"compound": "CC(C)(C)NCC(O)COc1ccc(NC(=O)NC2CCCCC2)cc1", "note": "(stereo not given)", "activation": "-1.72% (inactive)"},
      {"compound": "CCCCCCCCCCCCCCCCCCCl", "activation": "0.183% [at 5.95 µM] (inactive)"},
      {"compound": "O=C(c1ccc(Cl)cc1)c1ccc(Cl)cc1", "activation": "0.164% (inactive)"},
      {"compound": "CCC(C)C1N=C(C)C(C)S1", "note": "(stereo not given)", "activation": "0.525% (inactive)"},
      {"compound": "CC(C)C/C=C(\\C=O)c1ccccc1", "activation": "1.5% (inactive)"},
      {"compound": "N#Cc1ccc(CC(=O)c2cccc(C(F)(F)F)c2)cc1", "activation": "1.24% (inactive)"},
      {"compound": "O=S(=O)(O)c1cc(Cl)c(Cl)cc1Cl", "activation": "0.403% (inactive)"},
      {"compound": "CCCc1nc(C)c2c(=O)[nH]c(-c3cc(S(=O)(=O)N4CCN(CC)CC4)ccc3OCC)nn12", "activation": "0.682% (inactive)"},
      {"compound": "CS(C)=O", "activation": "-1.04% (inactive)"},
      {"compound": "CCOc1ccc2c(c1)C(C)CC(C)(C)N2", "note": "(stereo not given)", "activation": "1.06% (inactive)"},
      {"compound": "O=P(c1ccccc1)(c1ccccc1)c1ccccc1", "activation": "-2.14% (inactive)"},
      {"compound": "CCCC(=O)OCc1ccccc1", "activation": "-1.43% (inactive)"},
      {"compound": "Cc1ccc(NC=O)c(C)c1", "activation": "0.288% (inactive)"},
      {"compound": "CCC1=C(C)CN(C(=O)NCCc2ccc(S(=O)(=O)NC(=O)NC3CCC(C)CC3)cc2)C1=O", "note": "(stereo not given)", "activation": "-5.43% (inactive)"},
      {"compound": "COc1cc(C)c(Cc2cnc(N)nc2N)cc1OC", "activation": "-2.46% (inactive)"},
      {"compound": "CCCCOC(=O)C(C)Oc1ccc(Oc2ccc(C(F)(F)F)cn2)cc1", "note": "(stereo not given)", "activation": "-0.484% (inactive)"},
      {"compound": "C=CC(C)(O)CC/C=C(/C)CCC=C(C)C", "note": "(stereo not given)", "activation": "-0.472% (inactive)"},
      {"compound": "CC(=O)c1cccnc1", "activation": "2.02% (inactive)"},
      {"compound": "CCCCCO", "activation": "-3.05% (inactive)"},
      {"compound": "O=c1[nH]nc(-c2ccc([N+](=O)[O-])o2)o1", "activation": "2.38% (inactive)"},
      {"compound": "Clc1cccc(C(c2ccc3nc[nH]c3c2)n2ccnc2)c1", "note": "(stereo not given)", "activation": "0.564% (inactive)"}
    ]}
  ]
}
